The list is not random: actives were taken first. Their share in the collection is about 4.8%.
hgDAF12 agonist: agonists of H. glycines DAF-12 nuclear receptor; HEK293 GAL4-hgDAF12 UAS-luciferase reporter, agonist luminescence; normalized to butyrate control; activation, % at 6.8 µM; 370,000 compounds, 1.8% hits; AID 687014;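 active = activation above a cutoff set at the mean of all screened compounds plus 3 SD, cut at about 10% in these data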
SMARCA2 act: increases SMARCA2 function in MMTV reporter cells; MG213 cells, MMTV-luciferase reporter, dexamethasone, overnight; activation, % at 9.1 µM; 370,000 compounds, 1% hits; AID 652017; in the data active = activation above about 7.8%
ssDAF-12 act: S. stercoralis DAF-12 activation, primary screen; HEK293 ssDAF-12/GRIP1 lit1-tk-luc reporter, luminescence; % of 3 µM dafachronic acid response; activation, % at 6.8 µM; 370,000 compounds, 1% hits; AID 652126;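 active = activation above the mean over all tested compounds plus 3 SD, cut at about 0.9% in these data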
DAX1 inh-1: inhibits human nuclear receptor DAX1; P51843; HEK293 Gal4-DAX1 luciferase reporter, luminescence; inhibition, % at 6.75 µM; 340,000 compounds, 0.99% hits; AID 504766;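 active = inhibition above the mean over all tested compounds plus 3 SD, cut at about 4.2% in these data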;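 note: inhibition shows as a rise in luminescence from relieved DAX1 repression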
Target sequence (P51843 207-470 limits assumed): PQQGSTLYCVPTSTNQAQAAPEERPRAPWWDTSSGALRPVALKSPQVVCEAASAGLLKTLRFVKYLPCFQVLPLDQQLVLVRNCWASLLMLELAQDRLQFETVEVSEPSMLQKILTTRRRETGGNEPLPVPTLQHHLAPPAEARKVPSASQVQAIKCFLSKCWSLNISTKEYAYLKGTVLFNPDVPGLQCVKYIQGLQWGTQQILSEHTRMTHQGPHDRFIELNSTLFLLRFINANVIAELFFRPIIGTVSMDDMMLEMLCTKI
DAX1 inh-2: inhibitors of DAX1 repression of SF-1 activated StAR promoter. HEK293T StAR-luciferase reporter, SF-1/DAX-1 repression relief. inhibition, % at 6.8 µM. 370,000 compounds, 1.1% hits. AID 652010;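 active = inhibition above the mean over all tested compounds plus 3 SD, cut at about 3.6% in these data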;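 note: higher inhibition means more luminescence from relief of DAX-1 repression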
hcDAF-12 act: activators of H. contortus DAF-12 nuclear receptor | activation, % at 6.8 µM | HEK293 hcDAF-12 lit1-tk-luc reporter, luminescence; 0% DMSO, 100% Δ7-dafachronic acid | 370,000 compounds, 1.4% hits;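 active = activation above the mean of all tested compounds plus 3 SD, cut at about 5.5% in these data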
Each line names hits and unclear results; the compound was inactive in the other large screens.

CC(C)CC(=O)Nc1ccc(-c2nnn(CC(=O)NCc3ccco3)n2)cc1	none
O=[N+]([O-])c1ccc(SCCc2ccncc2)cc1	none
CCOC(=O)Cc1csc(NC(=O)/C=C/c2ccc(OC)cc2)n1	hgDAF12 agonist 12
C/C(=N\NC(=O)c1ccccc1F)c1ccc(C#N)cc1	DAX1 inh-1 4.5
COc1cccc(C(=O)Nc2nnc(C3CCCO3)s2)c1 (stereo not drawn)	ssDAF-12 act 1.0
CCc1nc2ccc(C(=O)N3CCN(C(=O)c4ccco4)CC3)cn2c1N(C)C(=O)C1CCCCC1	none (no result: DAX1 inh-1)
CCC(C)c1ccc(OCC(=O)Nc2cccc(C(=O)Nc3ccc(C(=O)O)cc3)c2)cc1 (stereo not drawn)	DAX1 inh-2 4.0
COc1ccc(C2CC2/C(=N/O)c2ccccn2)cc1 (stereo not drawn)	none
Cc1csc(N/N=C/c2c(F)cccc2Cl)n1	hcDAF-12 act 6.5
O=C(CCC(=O)N1CCCC1)N1CCCC1	none
CCCCOC(=O)Nc1ccc2c(C)cc(=O)oc2c1	none
O=C1NC(c2ccccc2)=N/C1=C/c1ccco1	ssDAF-12 act 1.0
CC(=O)Nc1cc(-c2cccc(F)c2)cn2c(-c3ccc(F)c(Cl)c3)cnc12	DAX1 inh-2 4.5 (no result: DAX1 inh-1)
Cc1ccc(SCc2cc(=O)[nH]c(Nc3nc(C)c4ccccc4n3)n2)cc1	hcDAF-12 act 6.1
N/C(=N\OC(=O)Cc1cccs1)c1ccc([N+](=O)[O-])cc1	hgDAF12 agonist 11
Cc1cccc(C)c1NC(=O)CNC(=O)Cc1c[nH]c2ccccc12	none
Fc1cccc(/C=N/Nc2ccccn2)c1	none
COc1ccc(-c2cnc3c(NC(C)=O)cc(-c4cccc(C(=O)NCCN(C)C)c4)cn23)cc1OC	none (no result: DAX1 inh-1)
O=C(CSc1nnc(C2CCCCC2)o1)Nc1ccccc1Cl	none
Cc1ccc(SCCNC(=O)c2ccccc2F)cc1	none
COc1ccc(/C=N\Nc2ccccn2)c(OC)c1	hgDAF12 agonist 11
N#Cc1ccccc1OCC(=O)NCC1(N2CCCCC2)CCCCC1	ssDAF-12 act 1.5
COc1ccc(Nc2cc(C)c3c(O)cccc3n2)cc1	hgDAF12 agonist 12
C=CCSc1n[nH]c(-c2ccc(OCCCC)cc2)n1	ssDAF-12 act 0.9
CC1CCCN(C(C(=O)Nc2ccc3c(c2)OCO3)c2ccccc2)C1 (stereo not drawn)	hcDAF-12 act 6.3
O=C(CSc1ccccc1)NC1CCCCN(Cc2cccc(Cl)c2)C1=O (stereo not drawn)	none (no result: DAX1 inh-1)
Cc1oncc1-c1csc(-c2ccccc2)n1	DAX1 inh-1 5.3
Fc1ccccc1Oc1nc(-c2ccncc2)nc2ccccc12	none
O=C(CN(C1CCCCC1)S(=O)(=O)c1ccc(F)cc1)NCc1ccncc1	none
COc1ccc(/C=N\NC(=O)c2ccc([N+](=O)[O-])c(C)c2)cc1COc1ccccc1C(N)=O	none
Cc1csc(NC(=O)c2cc(C)oc2C)n1	ssDAF-12 act 0.9
CN(C(=O)CSc1nc(N)cc(N)n1)C1CCS(=O)(=O)C1 (stereo not drawn)	none
Cc1cnc(C(=O)Nc2ccc(C(C)C)cc2)cn1	hgDAF12 agonist 12
Cc1c(C(=O)O)cc(C(C)(C)C)n1CCSCCO	DAX1 inh-1 6.8
O=C(COC(=O)c1ccc2ccccc2n1)c1ccccc1	ssDAF-12 act 1.3
COC(=O)c1ccc(NC(=O)COC(=O)C2CC(=O)N(Cc3ccccc3)C2)cc1 (stereo not drawn)	DAX1 inh-1 4.2
COc1ccc(Oc2c(Cl)cnn(-c3ccc(C(C)C)c(C)c3)c2=O)cc1	none (no result: SMARCA2 act, DAX1 inh-1, DAX1 inh-2)
COc1ccc(-c2nc(CCl)cs2)cc1	none
Cc1ccc(-c2nc3ccccc3o2)cc1NC(=O)c1ccc2c(c1)OCO2	hgDAF12 agonist 11, ssDAF-12 act 2.0, DAX1 inh-2 3.6
CC1CCN(C(=S)NC(=O)c2ccc(C(C)(C)C)cc2)CC1	none
Cc1ccccc1C(=O)N1CCC(C(=O)OCc2nc(N)nc(Nc3ccccc3)n2)CC1	none
COC(=O)c1ccc(N=Cc2c(-c3ccccc3)[nH][nH]c2=O)cc1	ssDAF-12 act 1.5
Cc1cc(OCc2cc(C(=O)N(C)CCc3cnn(C)c3)no2)cc(C)c1Cl	DAX1 inh-2 4.2
Cc1ccc(NCc2ccccc2F)cc1	hcDAF-12 act 6.2
CCNC(=S)NNC(=O)CSc1nc2ccccc2c(=O)n1-c1ccc(Cl)cc1	none (no result: DAX1 inh-1)
O=C(/C=C/c1ccc(OC2CSC2)cc1)c1ccccc1	none
CC1CCN(C(=O)COC(=O)c2ccc3ccccc3n2)CC1	none
Cc1ccn2c(NC3CCCCC3)c(C)nc2c1	DAX1 inh-1 5.1
COc1ccc(CC(=O)Nc2cccc(/C(C)=N/NC(=O)C3(C)CC3(Br)Br)c2)cc1 (stereo not drawn)	none
COc1ccc(OCc2cc(C(=O)N(C)CC3CCCCO3)no2)c(Cl)c1 (stereo not drawn)	none
Cc1cc(OCc2cc(C(=O)N(C)C3CCOC3)no2)cc(C)c1Cl (stereo not drawn)	hgDAF12 agonist 11
COc1ccc(-c2noc(-c3ccccc3Cl)n2)cc1OC	DAX1 inh-1 5.1
Cc1ccc(-c2ccc(C(=O)NCc3ccccc3)o2)c2ccccc12	none
CC(=O)C1(C(=O)NC2CCCC2)CC(c2ccccn2)=NO1 (stereo not drawn)	none (no result: DAX1 inh-1)
O=c1cc(CN2CCN(c3ccccc3F)CC2)c2ccccc2o1	none (no result: DAX1 inh-1)
O=C(Nc1ccccc1)C1=C[C@H](c2ccccc2)C[C@H](OCCCCO)O1	hcDAF-12 act 5.7
O=C(CC(=O)c1ccccc1)c1ccccc1	hgDAF12 agonist 10.9, DAX1 inh-2 3.6
Cc1noc(C)c1C(=O)Nc1ccc(N(C)C)cc1	none
CN1CCN(C(=O)CCN2C(=O)S/C(=C/c3ccc(Cl)cc3)C2=O)CC1	none
C[C@H]1CN([C@@H](C)CO)C(=O)CCCn2nncc2CO[C@@H]1CN(C)C(=O)c1ccccc1	none
CC(=O)Nc1cccc(OCC(=O)Nc2sccc2C(N)=O)c1	hgDAF12 agonist 12.2
COCCNC(=O)COC(=O)C1=Cc2ccccc2OC1	DAX1 inh-1 4.7
CCCCN(C(C)=O)C1CC(=O)N(c2ccc(OCCC)cc2)C1=O (stereo not drawn)	DAX1 inh-1 8.6
O=C(NCc1ccco1)c1noc2c1CCCC2	none
CCc1ccc(-c2nc(CCl)cs2)cc1	hgDAF12 agonist 12
Cc1ccc(C)n1-c1nnc(N2CCC(C(=O)N3CCN(C)CC3)CC2)s1	none
COc1ccc(CCNC(=O)Cn2nc(C(=O)O)c3ccccc3c2=O)cc1OC	none
NC(=O)c1ncc(C(F)(F)F)cc1Cl	none

Screens from PubChem.
